Results filed as inconclusive are left out. Active and inactive are the calls of the source. Unless noted, the call rests on the fitted dose curve; in most records, active means well fitted curve in the direction sought with a large enough effect; inconclusive means small, poorly fitted or top-dose-only effect, or another doubt; inactive means no such curve, though single readings can be large; an effect the other way counts as inactive or inconclusive.
How the values were obtained:
[1] = molecular target: DNA repair nuclease/redox regulator APEX1 (Homo sapiens) (UniProt P27695); assay: qHTS Validation Assay for Inhibitors of the Human Apurinic/apyrimidinic Endonuclease 1 (APE1) (AID 1705;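 further: TAMRA fluorescence gain over two minutes as APE1 cuts a quenched THF abasic duplex; on the % scale 0 is the no-effect control and ±100 the full control effect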)
DNA repair nuclease/redox regulator APEX1 (Homo sapiens), sequence (P27695 whole entry, looked up): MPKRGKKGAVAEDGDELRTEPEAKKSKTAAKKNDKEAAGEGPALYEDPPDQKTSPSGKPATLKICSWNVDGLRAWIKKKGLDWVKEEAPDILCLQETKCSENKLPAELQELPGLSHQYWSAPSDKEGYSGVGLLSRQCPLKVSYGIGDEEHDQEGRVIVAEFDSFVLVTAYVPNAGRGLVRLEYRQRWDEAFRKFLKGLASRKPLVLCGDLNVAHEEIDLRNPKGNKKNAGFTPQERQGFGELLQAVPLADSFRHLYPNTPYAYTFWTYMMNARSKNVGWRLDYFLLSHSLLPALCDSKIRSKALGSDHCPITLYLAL
Outline: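 Activity read as rising fluorescence (598 nm emission, 525 nm excitation) from incision of a TAMRA/BHQ-2 duplex carrying a THF abasic site (50 nM). Compound and enzyme sat 15 min at RT before substrate start; signal change between first and third 60-s reads.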

[2] = Counterscreen for APE1 Inhibitors: Fluorescent Dye Displacement Validation Assay (AID 1707);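 further: plate controls were ThO with dsDNA and no compound for no effect and ThO without dsDNA for full effect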
Outline: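 Reaction mixture of 250 nM Thiazole Orange and 50 nM double-stranded abasic-site DNA was dispensed, compounds were pin-transferred, and fluorescence was read at endpoint (480 nm ex, 540 nm em). Reduced fluorescence indicated dye displacement by DNA binding.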

[3] = qHTS for differential inhibitors of proliferation of Plasmodium falciparum line 7G8 (AID 1815);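 further: parasite growth measured after three days of incubation; plate controls were vehicle wells for no effect and reference inhibitor wells for full effect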
[4] = qHTS for differential inhibitors of proliferation of Plasmodium falciparum line GB4 (AID 1816); details: Potency: Plasmodium falciparum GB4 proliferation inhibition;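 further: parasite growth measured after 72 h incubation; 0% = vehicle DMSO and -100% = reference inhibitor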
[5] = qHTS for differential inhibitors of proliferation of Plasmodium falciparum line 3D7 (AID 1876);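 further: parasite growth measured after three days of culture; 0% = vehicle wells and -100% = reference inhibitor wells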
[6] = qHTS for differential inhibitors of proliferation of Plasmodium falciparum line D10 (AID 1877);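 further: parasites grown with compound for 72 h before DNA staining; plate controls were vehicle wells for no effect and reference inhibitor wells for full effect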
[7] = qHTS for differential inhibitors of proliferation of Plasmodium falciparum line Dd2 (AID 1882); details: Potency: Plasmodium falciparum Dd2 proliferation inhibition;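 further: plate controls were DMSO vehicle for no effect and 0.29 µM artemisinin for full effect; nearly all actives have a fitted effect of over 65% in size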
Outline: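 RBC culture, 0.3% parasitemia / 2.5% Hct final; cpd added by pin tool in DMSO; 72 h, 37 C, 5% CO2; lysis buffer + SYBR Green I, o/n RT dark; FI 485/535; norm. to artemisinin 0.29 uM and DMSO.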

[8] = qHTS for differential inhibitors of proliferation of Plasmodium falciparum line W2 (AID 1883); details: Potency: Plasmodium falciparum W2 proliferation inhibition;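 further: parasites grown with compound for 72 h before lysis and staining; 0% = vehicle wells and -100% = control inhibitor wells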
[9] = qHTS for differential inhibitors of proliferation of Plasmodium falciparum line HB3 (AID 1886); details: Potency: Plasmodium falciparum HB3 proliferation inhibition;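 further: parasites grown with compound for 72 h before SYBR Green readout; plate controls were vehicle for no effect and reference inhibitor for full effect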
[10] = molecular target: Ferritin light chain (Equus caballus) (UniProt P02791); assay: qHTS Validation Assay for Identification of Novel General Anesthetics (AID 2323); further: on the % scale 0 is the no-effect control and ±100 the full control effect
Ferritin light chain (Equus caballus), sequence (P02791 2-175 limits assumed): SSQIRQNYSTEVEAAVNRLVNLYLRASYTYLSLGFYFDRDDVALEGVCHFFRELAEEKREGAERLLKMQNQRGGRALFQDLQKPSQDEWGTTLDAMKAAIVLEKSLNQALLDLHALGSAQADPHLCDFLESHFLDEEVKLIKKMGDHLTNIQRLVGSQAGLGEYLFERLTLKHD
Outline: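 Competitive displacement of the profluorescent anesthetic 1-AMA (50% saturated, PBS) from 10 uM apoferritin, 10 min, room temperature. Activity is normalized 380/535 nm fluorescence; concentration-response fitted with a four-parameter Hill equation.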

[11] = molecular target: ATP-dependent DNA helicase Q1 (Homo sapiens) (UniProt P46063); assay: qHTS Validation Assay for Inhibitors of RecQ-Like Dna Helicase 1 (RECQ1) (AID 2353);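 further: plate controls were DMSO vehicle for no effect and enzyme-free control for full effect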
ATP-dependent DNA helicase Q1 (Homo sapiens), sequence (P46063 whole entry, looked up): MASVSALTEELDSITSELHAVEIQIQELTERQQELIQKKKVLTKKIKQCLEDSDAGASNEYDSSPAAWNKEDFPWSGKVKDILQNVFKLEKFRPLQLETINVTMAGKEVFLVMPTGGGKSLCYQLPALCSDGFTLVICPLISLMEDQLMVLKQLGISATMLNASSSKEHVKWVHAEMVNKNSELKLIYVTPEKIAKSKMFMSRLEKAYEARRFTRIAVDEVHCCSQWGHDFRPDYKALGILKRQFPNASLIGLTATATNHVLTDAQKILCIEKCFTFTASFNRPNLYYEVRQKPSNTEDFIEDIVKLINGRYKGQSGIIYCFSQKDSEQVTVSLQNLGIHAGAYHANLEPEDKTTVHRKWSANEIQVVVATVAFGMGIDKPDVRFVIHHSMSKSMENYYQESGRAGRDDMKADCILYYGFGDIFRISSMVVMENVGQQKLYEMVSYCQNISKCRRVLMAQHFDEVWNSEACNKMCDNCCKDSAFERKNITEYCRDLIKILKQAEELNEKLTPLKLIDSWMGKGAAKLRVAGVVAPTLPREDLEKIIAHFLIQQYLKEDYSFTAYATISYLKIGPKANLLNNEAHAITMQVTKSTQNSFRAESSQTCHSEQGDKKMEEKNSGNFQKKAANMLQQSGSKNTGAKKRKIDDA
Outline: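 RECQ1T1 50 nM; forked duplex (20 bp + 30-nt ss tails) 200 nM, ATP 2 mM final; pH 8.0, 2 mM MgCl2, 2.5 ug/ml poly(dI-dC); 15 min compound preincubation; discontinuous kinetic read over 2 h at RT.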

[12] = Validation screen for inhibitors of Lassa infection (AID 463096; calls by dose curve; further: on the % scale 0 is the no-effect control and ±100 the full control effect)
[13] = Validation screen for small molecules that induce DNA re-replication in MCF 10A normal breast cells (AID 463097); further: 0% is about no effect; nearly all actives have a fitted effect of over 60% in size
Outline: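 Read-out is Hoechst total nuclear intensity by fluorescence scanning imager, flagging increased high-DNA-content nuclei. Compounds were incubated with MCF 10A cells for 48 hr (37 C, 5% CO2) before 40 min staining.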

[14] = Quantitative high throughput screen for delayed death inhibitors of the malarial parasite plastid, 96 hour incubation (AID 488745); further: on the % scale 0 is the no-effect control and ±100 the full control effect; nearly all actives have a fitted effect of over 70% in size
Outline: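 Two-generation (96 h) exposure of luciferase-reporter P. falciparum in erythrocytes, 2% hematocrit, 0.1% parasitemia final, 37 C, 5% CO2, RPMI 1640 with 0.5% Albumax. Growth inhibition scored by reduced luminescence.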

[15] = Quantitative high throughput screen for delayed death inhibitors of the malarial parasite plastid, 48 hour incubation (AID 488752); further: on the % scale 0 is the no-effect control and ±100 the full control effect; nearly all actives have a fitted effect of over 65% in size
Outline: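 Cultures: infected erythrocytes at final 2% hematocrit and 0.1% parasitemia in Albumax-supplemented RPMI. Parasites express integrated firefly luciferase. Incubation with compound lasts 48 h before luminescent detection of remaining reporter activity.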

[16] = molecular target: M-phase phosphoprotein 8 (Homo sapiens) (UniProt Q99549); assay: qHTS Validation Assay for Inhibitors for MPP8 Chromodomain Interactions with Methylated Histone Tails (AID 488949);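 further: AlphaScreen signal from MPP8 chromodomain bound to biotinylated H3K9me3 peptide; top concentration of the series differs between compounds; on the % scale 0 is the no-effect control and ±100 the full control effect; nearly all actives have a fitted effect of over 55% in size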
M-phase phosphoprotein 8 (Homo sapiens), sequence (Q99549 whole entry, looked up): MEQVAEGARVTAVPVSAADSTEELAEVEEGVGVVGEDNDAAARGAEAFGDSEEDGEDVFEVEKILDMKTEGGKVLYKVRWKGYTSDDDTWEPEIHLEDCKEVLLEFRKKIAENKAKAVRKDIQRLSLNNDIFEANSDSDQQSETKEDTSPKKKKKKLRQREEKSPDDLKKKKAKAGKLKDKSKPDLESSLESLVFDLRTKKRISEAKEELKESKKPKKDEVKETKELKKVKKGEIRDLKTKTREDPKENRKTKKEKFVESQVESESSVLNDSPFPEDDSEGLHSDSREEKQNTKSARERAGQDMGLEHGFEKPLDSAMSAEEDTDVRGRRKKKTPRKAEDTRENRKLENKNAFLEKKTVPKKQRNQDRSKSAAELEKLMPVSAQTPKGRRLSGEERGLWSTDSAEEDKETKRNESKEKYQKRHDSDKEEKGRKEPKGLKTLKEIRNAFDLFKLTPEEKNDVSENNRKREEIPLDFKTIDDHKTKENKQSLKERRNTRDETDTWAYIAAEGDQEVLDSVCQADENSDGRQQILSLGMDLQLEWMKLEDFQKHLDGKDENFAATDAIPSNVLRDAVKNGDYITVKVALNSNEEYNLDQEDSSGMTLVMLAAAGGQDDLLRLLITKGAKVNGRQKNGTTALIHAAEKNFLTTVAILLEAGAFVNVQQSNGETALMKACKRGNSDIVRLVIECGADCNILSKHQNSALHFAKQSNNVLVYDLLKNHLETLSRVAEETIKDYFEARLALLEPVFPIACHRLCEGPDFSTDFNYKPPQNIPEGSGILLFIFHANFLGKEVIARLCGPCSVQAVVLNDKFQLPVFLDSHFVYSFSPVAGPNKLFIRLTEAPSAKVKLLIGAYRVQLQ
Outline: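 AlphaScreen proximity signal from streptavidin donor and Ni-chelate acceptor beads (10 ug/mL each) reported binding of MPP8 to trimethyl-K9 H3(1-18) peptide, both at 50 nM. The complex formed 30 min before a 30 min compound exposure at room temperature, in PBS pH 7.4.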

[17] = molecular target: Transient receptor potential cation channel subfamily V member 1 (Homo sapiens) (UniProt Q8NER1); assay: HTS Assay for Compounds that Act as Enhancers of the Vanilloid Receptor 1 (AID 488979); further: 0% is about no effect
Transient receptor potential cation channel subfamily V member 1 (Homo sapiens), sequence (Q8NER1 whole entry, looked up): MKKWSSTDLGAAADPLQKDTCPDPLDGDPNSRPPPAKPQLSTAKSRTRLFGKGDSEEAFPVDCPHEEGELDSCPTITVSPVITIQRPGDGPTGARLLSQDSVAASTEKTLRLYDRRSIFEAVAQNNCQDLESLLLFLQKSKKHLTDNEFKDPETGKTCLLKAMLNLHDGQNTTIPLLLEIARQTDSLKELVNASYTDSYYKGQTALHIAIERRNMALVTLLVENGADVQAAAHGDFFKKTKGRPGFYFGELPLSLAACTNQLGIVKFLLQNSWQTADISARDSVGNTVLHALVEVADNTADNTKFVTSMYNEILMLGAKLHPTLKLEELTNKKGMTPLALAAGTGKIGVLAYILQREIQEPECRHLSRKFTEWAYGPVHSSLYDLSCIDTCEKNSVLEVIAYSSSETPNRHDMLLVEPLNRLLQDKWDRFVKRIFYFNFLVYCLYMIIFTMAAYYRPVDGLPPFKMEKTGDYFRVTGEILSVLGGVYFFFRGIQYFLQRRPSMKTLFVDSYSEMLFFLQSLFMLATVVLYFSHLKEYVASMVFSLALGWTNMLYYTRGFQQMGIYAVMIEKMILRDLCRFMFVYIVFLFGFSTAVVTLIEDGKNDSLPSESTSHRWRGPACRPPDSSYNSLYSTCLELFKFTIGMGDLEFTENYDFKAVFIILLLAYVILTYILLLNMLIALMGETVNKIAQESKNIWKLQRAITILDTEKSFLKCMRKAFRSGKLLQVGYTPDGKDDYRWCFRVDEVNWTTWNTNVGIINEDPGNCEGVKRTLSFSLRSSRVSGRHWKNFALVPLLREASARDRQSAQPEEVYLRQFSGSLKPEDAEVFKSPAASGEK
Outline: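 TRPV1 cells loaded with Fluo-8 calcium dye; compound added and Ca2+ signal (ex 480/em 520 nm) followed 3 min, then capsaicin at EC20 added and read 2 more min to detect enhancement.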

[18] = molecular target: Thyrotropin receptor (Homo sapiens) (UniProt P16473); assay: qHTS Assay for Antagonists of the Thyroid Stimulating Hormone Receptor (AID 488980); further: 0% is about no effect
Thyrotropin receptor (Homo sapiens), sequence (P16473 whole entry, looked up): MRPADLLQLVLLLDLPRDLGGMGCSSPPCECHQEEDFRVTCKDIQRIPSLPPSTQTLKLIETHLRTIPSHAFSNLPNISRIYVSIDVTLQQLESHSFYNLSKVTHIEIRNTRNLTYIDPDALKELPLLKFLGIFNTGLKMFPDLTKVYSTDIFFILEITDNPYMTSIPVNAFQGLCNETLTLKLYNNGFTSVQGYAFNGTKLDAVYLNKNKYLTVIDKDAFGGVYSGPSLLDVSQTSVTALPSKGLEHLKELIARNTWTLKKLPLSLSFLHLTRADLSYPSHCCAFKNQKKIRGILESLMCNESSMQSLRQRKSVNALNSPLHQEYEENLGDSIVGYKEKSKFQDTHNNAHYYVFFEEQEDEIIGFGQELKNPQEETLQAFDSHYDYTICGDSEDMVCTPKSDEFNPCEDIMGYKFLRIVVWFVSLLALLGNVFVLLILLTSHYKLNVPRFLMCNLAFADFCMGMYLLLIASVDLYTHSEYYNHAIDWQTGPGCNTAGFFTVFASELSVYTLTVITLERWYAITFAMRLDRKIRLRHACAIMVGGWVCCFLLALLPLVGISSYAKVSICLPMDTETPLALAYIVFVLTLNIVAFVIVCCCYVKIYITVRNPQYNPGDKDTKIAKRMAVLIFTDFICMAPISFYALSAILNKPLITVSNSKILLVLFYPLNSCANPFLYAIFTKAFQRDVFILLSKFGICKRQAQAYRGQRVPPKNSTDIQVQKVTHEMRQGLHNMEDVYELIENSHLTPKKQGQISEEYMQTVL
Outline: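 Inhibition of cAMP raised by EC80 TSH (4 nM final) was read by HTRF, with lysate cAMP competing against cAMP-d2 for cryptate antibody after 30 min at room temperature. The cells were transfected HEK293 held in phosphodiesterase inhibitor RO 20-1724 at 70 uM.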

[19] = molecular target: Thyrotropin-releasing hormone receptor (Homo sapiens) (UniProt P34981); assay: qHTS for Small Molecule Agonists and Allosteric Enhancers of Human TRH Receptor: Validation Screen for Agonists (AID 493127;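 active means calcium activation more than 3 SD above the typical response in the agonist read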;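 further: intracellular calcium rise by fluo-8 fluorescence before TRH EC20 addition; 0% is about no effect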); details: TRH receptor agonist cell assay; at 2 µM; active compounds read high
Outline: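 Kinetic fluorescence assay of agonist-induced calcium release: overnight-plated TRHR cells, room-temperature fluo-8 loading, baseline then compound addition with per-second reads.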

[20] = molecular target: Galactokinase (Homo sapiens) (UniProt P51570); assay: qHTS Validation Assay for Inhibitors of Human Galactokinase (GALK) (AID 493189); further: 0% is about no effect
Outline: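 Inhibition was measured as remaining ATP, detected by luciferase luminescence after a 1 h room-temperature reaction. Final conditions: 5 nM GALK, 100 uM galactose, 35 uM ATP, pH 8.0 HEPES buffer.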

[21] = Validation screen for small molecules that induce DNA re-replication in SW480 colon adenocarcinoma cells (AID 504364); further: 0% is about no effect
Outline: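 Hoechst-stained SW480 nuclei, imaged at 405 nm excitation after 48 hr compound exposure, were counted for elevated DNA content as the re-replication signal.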

[22] = molecular target: Ubiquitin carboxyl-terminal hydrolase 1 (Homo sapiens) (UniProt O94782); assay: Inhibitors of USP1/UAF1: Pilot qHTS (AID 504865);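 further: rhodamine fluorescence freed from ubiquitin-rhodamine substrate followed over time; top concentration of the series differs between compounds; on the % scale 0 is the no-effect control and ±100 the full control effect; nearly all actives have a fitted effect of over 35% in size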
Ubiquitin carboxyl-terminal hydrolase 1 (Homo sapiens), sequence (O94782 whole entry, looked up): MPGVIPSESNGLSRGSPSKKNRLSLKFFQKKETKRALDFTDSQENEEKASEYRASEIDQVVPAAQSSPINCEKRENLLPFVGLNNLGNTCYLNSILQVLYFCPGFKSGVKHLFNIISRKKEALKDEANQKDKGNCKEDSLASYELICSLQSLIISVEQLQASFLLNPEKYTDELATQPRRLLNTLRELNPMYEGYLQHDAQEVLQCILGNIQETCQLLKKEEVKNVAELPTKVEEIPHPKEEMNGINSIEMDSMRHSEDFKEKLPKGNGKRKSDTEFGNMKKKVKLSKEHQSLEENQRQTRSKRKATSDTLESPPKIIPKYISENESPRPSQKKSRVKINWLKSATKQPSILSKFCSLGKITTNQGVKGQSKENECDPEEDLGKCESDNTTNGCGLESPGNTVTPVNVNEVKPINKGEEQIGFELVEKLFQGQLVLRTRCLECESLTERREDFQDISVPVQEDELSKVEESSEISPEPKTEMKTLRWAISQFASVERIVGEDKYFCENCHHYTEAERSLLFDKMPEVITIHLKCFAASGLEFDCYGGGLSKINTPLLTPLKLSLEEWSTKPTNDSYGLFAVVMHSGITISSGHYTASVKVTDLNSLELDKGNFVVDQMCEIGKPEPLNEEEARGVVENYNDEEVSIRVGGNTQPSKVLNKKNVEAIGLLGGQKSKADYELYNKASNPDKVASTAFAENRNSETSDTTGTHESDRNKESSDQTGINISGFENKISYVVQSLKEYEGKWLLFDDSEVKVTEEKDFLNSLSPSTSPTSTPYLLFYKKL
Outline: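 Deubiquitinase activity followed as kinetic rhodamine fluorescence release from 150 nM Ub-Rho. 1 nM USP1/UAF1 with compound, after 15 min room-temperature preincubation, in HEPES pH 7.8 buffer containing TCEP, EDTA, BSA and Tween-20.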

[23] = molecular target: Luciferin 4-monooxygenase (Photinus pyralis) (UniProt P08659); assay: Biochemical firefly luciferase enzyme assay for NPC (AID 624030);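 further: purified P. pyralis luciferase at 10 nM with luciferin and ATP substrate; 0% = DMSO and -100% = full luciferase inhibition by PTC124 control; nearly all actives have a fitted effect of over 70% in size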
Luciferin 4-monooxygenase (Photinus pyralis), sequence (P08659 whole entry, looked up): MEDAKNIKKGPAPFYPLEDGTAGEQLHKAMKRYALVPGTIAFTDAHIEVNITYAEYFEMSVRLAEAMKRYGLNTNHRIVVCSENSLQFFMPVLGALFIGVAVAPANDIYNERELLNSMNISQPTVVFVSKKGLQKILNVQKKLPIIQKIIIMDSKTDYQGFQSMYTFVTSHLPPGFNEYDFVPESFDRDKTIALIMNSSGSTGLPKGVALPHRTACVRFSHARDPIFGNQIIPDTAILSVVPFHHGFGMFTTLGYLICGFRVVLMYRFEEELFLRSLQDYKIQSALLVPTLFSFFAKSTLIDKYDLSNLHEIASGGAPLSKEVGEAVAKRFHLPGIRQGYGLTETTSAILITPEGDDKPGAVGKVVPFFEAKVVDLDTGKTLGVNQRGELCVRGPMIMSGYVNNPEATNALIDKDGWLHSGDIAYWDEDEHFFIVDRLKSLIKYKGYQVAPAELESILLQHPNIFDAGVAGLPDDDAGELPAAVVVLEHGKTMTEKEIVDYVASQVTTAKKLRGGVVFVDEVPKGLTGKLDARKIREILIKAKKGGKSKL
Outline: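 Purified P. pyralis luciferase at 10 nM in 50 mM Tris Acetate (final), luminescence read within 5 minutes of enzyme addition to compounds. Activity normalised to PTC124 versus DMSO; concentration-response curves classed by r2, magnitude and activity.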

[24] = S16 Schwann cell PMP22 intronic element firefly luciferase assay (AID 624032);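 further: plate controls were DMSO for no effect and PTC124 positive control mean for full effect; nearly all actives have a fitted effect of over 30% in size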
Outline: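 Rat S16 Schwann cells stably carrying firefly luciferase driven by a PMP22 intronic element, in 10% FBS, treated 24 h at 37 C. ONE-Glo luminescence normalized to PTC124 control and DMSO (0%); curves classed by r2, magnitude and activity.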

[25] = S16 Schwann cell PMP22 intronic element beta-lactamase assay (AID 624044; calls by dose curve;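 further: 0% = DMSO and -100% = potassium clavulanate positive control; nearly all actives have a fitted effect of over 15% in size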); details: S16 rat Schwann cells, PMP22 element beta-lactamase FRET, 24 h; ratio activity, negative = inhibition: at 38.3 µM (top of the series) unless noted
Outline: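 Beta-lactamase reporter under a PMP22 intronic regulatory element in stable S16 rat Schwann cells; 24 h compound exposure. 460 nm blue signal normalized between DMSO (0%) and potassium clavulanate, with 535 nm FRET tracking viability; curves classed by r2 and response.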

[26] = qHTS profiling for inhibitors of Plasmodium falciparum proliferation (AID 504749);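 further: 0% = DMSO vehicle and full inhibition = artemisinin control; nearly all actives have a fitted effect of over 60% in size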; details: P. falciparum in erythrocytes, SYBR Green DNA, 72 h, at 28.7 µM (top of the series)
Outline: (§1)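 SYBR Green fluorescence (ex 485 nm, em 535 nm) reports parasite DNA after 72 h compound exposure of infected red cells at 0.3% parasitemia, 2.5% hematocrit; signal normalized to 0.29 uM artemisinin and vehicle wells.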

3D7 = assay: as above; details: P. falciparum in erythrocytes, SYBR Green DNA, 72 h; series mostly up to 28.7 µM
Outline: as §1

7G8 = assay: as above; details: P. falciparum in erythrocytes, SYBR Green DNA, 72 h; series mostly up to 12.8 µM
Outline: as §1

AA1029 = assay: as above; details: P. falciparum in erythrocytes, SYBR Green DNA, 72 h; series mostly up to 28.7 µM
Outline: as §1

AS120 = assay: as above; details: P. falciparum in erythrocytes, SYBR Green DNA, 72 h; series mostly up to 28.7 µM
Outline: as §1

ATS189 = assay: as above; details: P. falciparum in erythrocytes, SYBR Green DNA, 72 h; series mostly up to 28.7 µM
Outline: as §1

ATS95 = assay: as above; details: P. falciparum in erythrocytes, SYBR Green DNA, 72 h; series mostly up to 28.7 µM
Outline: as §1

C2A = assay: as above; details: P. falciparum in erythrocytes, SYBR Green DNA, 72 h; series mostly up to 28.7 µM
Outline: as §1

CP185 = assay: as above; details: P. falciparum in erythrocytes, SYBR Green DNA, 72 h; series mostly up to 28.7 µM
Outline: as §1

CP191 = assay: as above; details: P. falciparum in erythrocytes, SYBR Green DNA, 72 h; series mostly up to 28.7 µM
Outline: as §1

CP192 = assay: as above; details: P. falciparum in erythrocytes, SYBR Green DNA, 72 h; series mostly up to 28.7 µM
Outline: as §1

CP194 = assay: as above; details: P. falciparum in erythrocytes, SYBR Green DNA, 72 h; series mostly up to 28.7 µM
Outline: as §1

CP201 = assay: as above; details: P. falciparum in erythrocytes, SYBR Green DNA, 72 h; series mostly up to 28.7 µM
Outline: as §1

CP203 = assay: as above; details: P. falciparum in erythrocytes, SYBR Green DNA, 72 h; series mostly up to 28.7 µM
Outline: as §1

CP211 = assay: as above; details: P. falciparum in erythrocytes, SYBR Green DNA, 72 h; series mostly up to 28.7 µM
Outline: as §1

CP215 = assay: as above; details: P. falciparum in erythrocytes, SYBR Green DNA, 72 h; series mostly up to 28.7 µM
Outline: as §1

C[C@]12CC[C@H](OS(=O)(=O)O)CC1=CCC1C2CC[C@]2(C)C(=O)CC[C@@H]12 (some centres not stated)
inactive: Potency [1] | outcome [2] | Potency [3] | Potency [4] | Potency [5] | Potency [6] | Potency [7] | Potency [8] | Potency [9] | Potency [10] | outcome [11] | Potency [12] | Potency [13] | Potency [14] | Potency [15] | Potency [16] | outcome [17] | outcome [18] | activation [19] 0.688% | outcome [20] | outcome [21] | Potency [22] | Potency [23] | Potency [24] | Potency [25] | activity, negative = inhibition ([26]; parasite line A) -6.88% | activity, negative = inhibition ([26]; parasite line B) 5.59% | Potency (3D7) | Potency (7G8) | Potency (AA1029) | Potency (AS120) | Potency (ATS189) | Potency (ATS95) | Potency (C2A) | Potency (CP185) | Potency (CP191) | Potency (CP192) | Potency (CP194) | Potency (CP201) | Potency (CP203) | Potency (CP211) | Potency (CP215)

Source: PubChem BioAssay (NCATS)
